Consider seven compounds from ChEMBL document CHEMBL1961873, “Compounds: GSK PKIS; Assays: Nanosyn kinase panel” (2012).

For experiment [1], the target named is Fibroblast growth factor receptor 4 (Homo sapiens) (UniProt P22455). The following applies: at 1 µM.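 Also: reported figure is the averaged percent inhibition of FGFR4, from the GSK PKIS kinase screening panel.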
The target in experiment [2] is Tyrosine-protein kinase Fgr (Homo sapiens) (UniProt P09769). The following applies: at 0.1 µM.
For experiment [3] the target is unchanged. The following applies: at 1 µM.
Experiment [4] has as its target Vascular endothelial growth factor receptor 1 (Homo sapiens) (UniProt P17948). The settings on record: at 0.1 µM.
Experiment [5] shares this target. The settings on record: at 1 µM.
Experiment [6] concerns the target Receptor-type tyrosine-protein kinase FLT3 (Homo sapiens) (UniProt P36888). The settings on record: at 0.1 µM.
Experiment [7] has the same target. The settings on record: at 1 µM.
Experiment [8] deals with T1, Receptor-type tyrosine-protein kinase FLT3 (Homo sapiens), P36888 [D835Y].
T1 sequence (whole entry): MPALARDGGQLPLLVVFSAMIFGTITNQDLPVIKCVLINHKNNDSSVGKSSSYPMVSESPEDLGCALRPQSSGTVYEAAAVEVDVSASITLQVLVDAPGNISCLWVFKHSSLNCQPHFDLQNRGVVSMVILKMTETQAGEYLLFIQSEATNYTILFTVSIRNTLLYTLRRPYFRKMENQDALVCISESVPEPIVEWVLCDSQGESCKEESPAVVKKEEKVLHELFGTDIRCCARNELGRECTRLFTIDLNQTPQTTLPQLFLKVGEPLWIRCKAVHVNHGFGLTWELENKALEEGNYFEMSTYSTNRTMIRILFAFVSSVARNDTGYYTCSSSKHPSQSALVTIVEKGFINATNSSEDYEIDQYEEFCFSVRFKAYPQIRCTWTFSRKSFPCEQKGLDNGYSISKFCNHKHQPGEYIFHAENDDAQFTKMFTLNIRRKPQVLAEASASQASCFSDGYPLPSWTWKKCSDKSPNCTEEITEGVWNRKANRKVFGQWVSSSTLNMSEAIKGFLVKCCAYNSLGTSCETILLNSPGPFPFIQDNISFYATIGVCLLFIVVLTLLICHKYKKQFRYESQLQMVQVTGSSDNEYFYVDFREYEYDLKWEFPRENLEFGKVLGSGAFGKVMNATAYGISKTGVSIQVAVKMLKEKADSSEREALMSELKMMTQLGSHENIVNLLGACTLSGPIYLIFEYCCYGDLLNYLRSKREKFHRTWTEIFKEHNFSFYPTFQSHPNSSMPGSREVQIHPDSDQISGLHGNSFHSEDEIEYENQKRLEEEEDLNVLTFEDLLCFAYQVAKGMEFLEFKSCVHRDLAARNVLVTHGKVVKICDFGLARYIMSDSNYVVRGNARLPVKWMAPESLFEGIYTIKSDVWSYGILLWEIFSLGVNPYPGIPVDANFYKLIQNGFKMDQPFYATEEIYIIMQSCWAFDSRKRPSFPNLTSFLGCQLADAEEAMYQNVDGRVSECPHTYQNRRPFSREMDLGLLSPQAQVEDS
The following applies: at 0.1 µM.

Experiment [9] addresses Non-receptor tyrosine-protein kinase TYK2 (Homo sapiens) (UniProt P29597). The following applies: at 1 µM.
The target of experiment [10] is T2, Tyrosine-protein kinase receptor TYRO3 (Homo sapiens) (UniProt Q06418).
T2 sequence (whole entry): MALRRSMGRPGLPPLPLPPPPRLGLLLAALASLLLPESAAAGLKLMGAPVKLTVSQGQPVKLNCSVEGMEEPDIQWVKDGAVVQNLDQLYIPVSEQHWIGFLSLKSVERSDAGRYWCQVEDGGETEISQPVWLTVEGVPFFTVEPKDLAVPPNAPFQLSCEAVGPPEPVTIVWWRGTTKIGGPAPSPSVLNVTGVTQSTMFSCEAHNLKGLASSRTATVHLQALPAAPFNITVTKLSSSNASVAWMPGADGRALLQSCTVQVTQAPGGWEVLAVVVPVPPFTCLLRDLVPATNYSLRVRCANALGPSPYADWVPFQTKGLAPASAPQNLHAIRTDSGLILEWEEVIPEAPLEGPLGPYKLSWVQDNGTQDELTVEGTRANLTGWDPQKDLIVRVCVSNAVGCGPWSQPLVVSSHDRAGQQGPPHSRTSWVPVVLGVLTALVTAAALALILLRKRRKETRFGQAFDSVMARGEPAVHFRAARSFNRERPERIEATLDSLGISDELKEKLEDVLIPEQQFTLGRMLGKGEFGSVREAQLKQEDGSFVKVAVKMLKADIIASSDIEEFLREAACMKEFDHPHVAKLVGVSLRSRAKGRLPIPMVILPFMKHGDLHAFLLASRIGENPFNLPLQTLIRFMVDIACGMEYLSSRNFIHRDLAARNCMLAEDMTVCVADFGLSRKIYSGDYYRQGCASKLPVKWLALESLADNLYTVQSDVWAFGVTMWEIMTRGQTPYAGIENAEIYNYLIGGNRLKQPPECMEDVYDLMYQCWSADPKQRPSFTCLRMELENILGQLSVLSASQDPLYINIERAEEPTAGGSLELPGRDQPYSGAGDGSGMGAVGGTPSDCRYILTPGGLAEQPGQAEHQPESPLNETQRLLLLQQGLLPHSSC
The following applies: at 0.1 µM.

For experiment [11], the target named is T2, Tyrosine-protein kinase receptor TYRO3 (Homo sapiens). The following applies: at 1 µM.
In experiment [12] the target is Tyrosine-protein kinase Yes (Homo sapiens) (UniProt P07947). The settings on record: at 0.1 µM.
Sequence of Tyrosine-protein kinase Yes (Homo sapiens) (P07947 2-543 limits assumed): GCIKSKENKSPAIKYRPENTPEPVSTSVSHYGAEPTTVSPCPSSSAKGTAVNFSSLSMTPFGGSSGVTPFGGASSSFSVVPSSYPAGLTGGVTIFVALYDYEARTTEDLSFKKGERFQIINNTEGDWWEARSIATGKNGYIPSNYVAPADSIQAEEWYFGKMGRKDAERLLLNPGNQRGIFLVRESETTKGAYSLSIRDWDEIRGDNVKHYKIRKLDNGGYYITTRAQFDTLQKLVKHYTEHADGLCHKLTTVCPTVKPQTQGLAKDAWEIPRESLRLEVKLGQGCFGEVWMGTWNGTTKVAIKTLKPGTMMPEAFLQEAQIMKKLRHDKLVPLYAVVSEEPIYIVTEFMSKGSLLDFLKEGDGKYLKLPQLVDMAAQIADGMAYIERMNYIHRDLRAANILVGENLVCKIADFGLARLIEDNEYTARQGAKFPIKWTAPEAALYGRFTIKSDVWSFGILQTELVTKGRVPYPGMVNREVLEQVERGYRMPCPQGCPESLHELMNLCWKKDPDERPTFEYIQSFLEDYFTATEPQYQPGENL
Experiment [13] shares this target. The following applies: at 1 µM.
For experiment [14], the target named is T3, Tyrosine-protein kinase ZAP-70 (Homo sapiens) (UniProt P43403).
T3 sequence (whole entry): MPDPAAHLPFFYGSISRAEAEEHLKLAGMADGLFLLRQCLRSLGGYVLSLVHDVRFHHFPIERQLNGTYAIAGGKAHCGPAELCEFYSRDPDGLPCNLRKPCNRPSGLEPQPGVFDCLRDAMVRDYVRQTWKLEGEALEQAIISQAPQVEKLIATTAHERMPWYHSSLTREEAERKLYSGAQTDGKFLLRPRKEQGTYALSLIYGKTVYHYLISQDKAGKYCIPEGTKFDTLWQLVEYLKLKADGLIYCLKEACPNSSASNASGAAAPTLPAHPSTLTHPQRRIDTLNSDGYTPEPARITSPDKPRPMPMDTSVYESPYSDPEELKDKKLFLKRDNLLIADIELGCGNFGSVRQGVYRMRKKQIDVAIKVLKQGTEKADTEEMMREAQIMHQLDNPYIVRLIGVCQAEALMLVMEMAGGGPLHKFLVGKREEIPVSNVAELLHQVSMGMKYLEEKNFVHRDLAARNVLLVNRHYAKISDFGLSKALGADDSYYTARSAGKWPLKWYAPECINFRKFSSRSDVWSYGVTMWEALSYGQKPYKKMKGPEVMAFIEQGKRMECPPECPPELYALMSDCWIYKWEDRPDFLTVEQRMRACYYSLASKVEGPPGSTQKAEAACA
The following applies: at 0.1 µM.

Experiment [15] deals with T3, Tyrosine-protein kinase ZAP-70 (Homo sapiens). The settings on record: at 1 µM.
For experiment [16], the target named is Serine/threonine-protein kinase B-raf (Homo sapiens) (UniProt P15056). The settings on record: at 0.1 µM.
Sequence of Serine/threonine-protein kinase B-raf (Homo sapiens) (P15056 whole entry): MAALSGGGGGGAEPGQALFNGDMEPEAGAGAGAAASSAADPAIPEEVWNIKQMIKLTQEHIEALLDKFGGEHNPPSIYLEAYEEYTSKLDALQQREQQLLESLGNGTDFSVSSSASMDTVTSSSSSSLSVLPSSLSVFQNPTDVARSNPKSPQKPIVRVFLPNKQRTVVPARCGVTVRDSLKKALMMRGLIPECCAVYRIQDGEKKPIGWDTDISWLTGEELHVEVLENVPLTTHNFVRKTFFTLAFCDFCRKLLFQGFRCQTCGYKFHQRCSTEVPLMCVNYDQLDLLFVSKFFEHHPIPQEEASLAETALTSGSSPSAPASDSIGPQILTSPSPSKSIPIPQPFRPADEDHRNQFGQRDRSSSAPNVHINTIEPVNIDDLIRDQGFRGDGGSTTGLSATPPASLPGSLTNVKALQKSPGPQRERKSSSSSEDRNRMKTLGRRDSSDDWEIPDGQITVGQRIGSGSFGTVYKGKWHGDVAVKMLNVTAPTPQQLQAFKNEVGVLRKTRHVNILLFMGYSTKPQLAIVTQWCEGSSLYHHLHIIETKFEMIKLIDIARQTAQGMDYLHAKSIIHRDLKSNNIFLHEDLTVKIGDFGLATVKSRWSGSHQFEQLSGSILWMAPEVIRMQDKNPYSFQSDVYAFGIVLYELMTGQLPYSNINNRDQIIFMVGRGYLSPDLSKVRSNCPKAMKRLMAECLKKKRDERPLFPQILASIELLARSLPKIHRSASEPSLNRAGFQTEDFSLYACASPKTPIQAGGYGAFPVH
Experiment [17] shares this target. The following applies: at 1 µM.
Experiment [18] deals with Serine/threonine-protein kinase B-raf (Homo sapiens), P15056 [V600E]. The settings on record: at 0.1 µM.
Sequence of Serine/threonine-protein kinase B-raf (Homo sapiens), P15056 [V600E] (P15056 whole entry V600E): as the sequence (P15056 whole entry) above, with V600E counted along it
Experiment [19] shares this test system. The settings on record: at 1 µM.
The target of experiment [20] is RAF proto-oncogene serine/threonine-protein kinase (Homo sapiens) (UniProt P04049). The settings on record: at 0.1 µM.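 Also: values are mean CRAF kinase inhibition from profiling of the GSK Published Kinase Inhibitor Set.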
Sequence of RAF proto-oncogene serine/threonine-protein kinase (Homo sapiens) (P04049 whole entry): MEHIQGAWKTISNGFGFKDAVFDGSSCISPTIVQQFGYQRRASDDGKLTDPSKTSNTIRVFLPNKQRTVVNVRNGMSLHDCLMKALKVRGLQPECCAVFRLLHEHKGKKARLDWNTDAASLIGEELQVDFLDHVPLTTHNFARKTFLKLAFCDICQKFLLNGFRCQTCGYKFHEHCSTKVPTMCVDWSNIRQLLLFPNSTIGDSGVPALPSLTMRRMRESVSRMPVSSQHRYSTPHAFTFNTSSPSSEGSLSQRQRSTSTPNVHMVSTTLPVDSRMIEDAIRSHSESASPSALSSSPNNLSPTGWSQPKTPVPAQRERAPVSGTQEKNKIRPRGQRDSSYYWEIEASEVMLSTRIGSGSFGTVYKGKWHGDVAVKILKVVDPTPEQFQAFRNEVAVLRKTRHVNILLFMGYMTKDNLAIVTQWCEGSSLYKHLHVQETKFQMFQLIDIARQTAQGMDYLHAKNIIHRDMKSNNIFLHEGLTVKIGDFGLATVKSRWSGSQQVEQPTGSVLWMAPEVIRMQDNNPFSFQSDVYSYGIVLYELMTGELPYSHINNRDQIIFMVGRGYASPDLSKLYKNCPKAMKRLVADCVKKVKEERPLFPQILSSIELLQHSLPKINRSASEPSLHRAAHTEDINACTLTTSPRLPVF

Sequence of Fibroblast growth factor receptor 4 (Homo sapiens) (P22455 22-802 limits assumed): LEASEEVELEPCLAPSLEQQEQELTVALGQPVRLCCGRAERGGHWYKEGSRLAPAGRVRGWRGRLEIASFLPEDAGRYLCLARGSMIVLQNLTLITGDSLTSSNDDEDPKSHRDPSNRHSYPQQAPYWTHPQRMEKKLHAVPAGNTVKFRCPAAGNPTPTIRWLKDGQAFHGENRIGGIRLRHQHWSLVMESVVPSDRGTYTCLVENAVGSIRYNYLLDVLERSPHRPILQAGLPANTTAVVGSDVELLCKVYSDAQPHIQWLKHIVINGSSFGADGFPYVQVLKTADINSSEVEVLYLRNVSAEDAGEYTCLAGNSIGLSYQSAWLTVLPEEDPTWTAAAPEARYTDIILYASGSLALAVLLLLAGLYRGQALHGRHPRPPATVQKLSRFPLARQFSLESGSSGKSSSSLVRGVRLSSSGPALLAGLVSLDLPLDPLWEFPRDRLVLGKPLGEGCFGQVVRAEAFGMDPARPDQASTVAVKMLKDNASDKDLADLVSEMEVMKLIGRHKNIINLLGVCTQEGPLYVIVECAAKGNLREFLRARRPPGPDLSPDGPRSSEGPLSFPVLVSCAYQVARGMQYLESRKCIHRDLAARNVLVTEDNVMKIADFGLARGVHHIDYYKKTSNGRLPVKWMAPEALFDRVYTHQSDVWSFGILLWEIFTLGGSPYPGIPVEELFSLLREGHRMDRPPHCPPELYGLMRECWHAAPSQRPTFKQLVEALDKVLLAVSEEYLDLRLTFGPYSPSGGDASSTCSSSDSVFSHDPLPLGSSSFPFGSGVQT
Sequence of Non-receptor tyrosine-protein kinase TYK2 (Homo sapiens) (P29597 whole entry): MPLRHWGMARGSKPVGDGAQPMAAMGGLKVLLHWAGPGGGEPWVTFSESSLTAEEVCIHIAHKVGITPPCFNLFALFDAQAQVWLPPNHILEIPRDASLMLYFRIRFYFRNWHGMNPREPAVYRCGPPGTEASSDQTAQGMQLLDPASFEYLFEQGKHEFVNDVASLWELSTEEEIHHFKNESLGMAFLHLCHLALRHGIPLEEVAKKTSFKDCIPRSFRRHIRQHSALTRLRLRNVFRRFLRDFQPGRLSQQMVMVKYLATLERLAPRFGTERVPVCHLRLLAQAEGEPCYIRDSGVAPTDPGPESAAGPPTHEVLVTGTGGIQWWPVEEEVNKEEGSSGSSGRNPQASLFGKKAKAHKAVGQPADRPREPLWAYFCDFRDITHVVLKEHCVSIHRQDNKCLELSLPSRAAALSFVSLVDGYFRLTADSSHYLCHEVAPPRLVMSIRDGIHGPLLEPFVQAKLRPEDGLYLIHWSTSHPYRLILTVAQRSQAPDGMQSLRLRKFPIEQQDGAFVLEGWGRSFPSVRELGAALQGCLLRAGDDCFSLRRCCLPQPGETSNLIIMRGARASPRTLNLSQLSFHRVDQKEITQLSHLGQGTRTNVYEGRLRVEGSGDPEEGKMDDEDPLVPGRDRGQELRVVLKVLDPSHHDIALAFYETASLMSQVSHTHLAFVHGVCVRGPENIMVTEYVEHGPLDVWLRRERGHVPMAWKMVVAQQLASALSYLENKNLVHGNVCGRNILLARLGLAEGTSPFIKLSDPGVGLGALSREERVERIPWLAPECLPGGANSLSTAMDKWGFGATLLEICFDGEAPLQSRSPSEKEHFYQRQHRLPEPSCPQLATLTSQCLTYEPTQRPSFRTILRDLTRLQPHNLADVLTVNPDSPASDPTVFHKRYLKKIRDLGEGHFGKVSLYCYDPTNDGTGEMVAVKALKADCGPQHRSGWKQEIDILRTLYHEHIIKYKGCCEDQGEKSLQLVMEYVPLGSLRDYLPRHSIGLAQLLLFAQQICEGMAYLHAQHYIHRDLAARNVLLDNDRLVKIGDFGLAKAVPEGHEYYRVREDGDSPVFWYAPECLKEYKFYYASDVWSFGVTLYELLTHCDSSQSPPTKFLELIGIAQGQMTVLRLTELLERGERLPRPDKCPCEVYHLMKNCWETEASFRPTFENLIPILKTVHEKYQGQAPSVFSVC
Sequence of Tyrosine-protein kinase Fgr (Homo sapiens) (P09769 2-529 limits assumed): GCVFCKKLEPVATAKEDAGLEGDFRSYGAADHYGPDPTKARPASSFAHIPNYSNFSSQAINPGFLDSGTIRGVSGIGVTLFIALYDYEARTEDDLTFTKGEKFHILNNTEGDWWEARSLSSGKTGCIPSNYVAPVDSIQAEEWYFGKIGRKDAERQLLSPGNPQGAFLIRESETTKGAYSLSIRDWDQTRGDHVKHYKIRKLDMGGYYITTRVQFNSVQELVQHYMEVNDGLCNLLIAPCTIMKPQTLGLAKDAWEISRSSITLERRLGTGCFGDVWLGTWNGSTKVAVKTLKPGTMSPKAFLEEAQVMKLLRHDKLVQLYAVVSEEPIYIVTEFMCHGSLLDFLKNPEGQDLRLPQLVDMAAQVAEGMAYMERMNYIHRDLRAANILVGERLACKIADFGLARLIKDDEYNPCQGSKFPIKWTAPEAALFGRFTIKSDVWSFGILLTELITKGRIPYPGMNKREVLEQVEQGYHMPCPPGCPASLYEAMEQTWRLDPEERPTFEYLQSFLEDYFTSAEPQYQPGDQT

Usually inhibition stands for the change of the read-out against control, counted positive when it falls. As to `COc1c(C(N)=O)cc(-c2ccc(Cl)cc2)cc1-c1ccc(S(N)(=O)=O)cc1`, the inhibition in [1] is 2.25%; in experiment [2], 0.21%; in experiment [3] it was 2.86%; in experiment [4] it was -0.38%; in experiment [5], 2.07%; in experiment [6] it was 1.63%. Moreover, the inhibition in [7] is 3.25%; in [8], -1.44%; in experiment [9], -6.53%; in [10] it was 2.09%; in experiment [11], 2.96%; in [12], 1.57%. For the same compound, the inhibition in [13] was 4.52%; in experiment [14], 2.39%; in experiment [15], 4.12%; in [16], 6.5%; in experiment [17] it was 8.57%; in experiment [18], 4.06%. Also, the inhibition in experiment [19] was determined as 3.68%; in experiment [20] it was 2.31%.
Regarding `COc1cc(Nc2ncc(-c3ccccc3)o2)cc(OC)c1`, the inhibition was -0.29% in [1]; 5.71% in experiment [2]; 30.2% in [3]; 4.69% in experiment [4]; 18.8% in experiment [5]; 71.8% in [6]. Besides, the inhibition was 90.5% in [7]; 5.63% in experiment [8]; -1.72% in [9]; 2.81% in [10]; 8.91% in experiment [11]; 5.8% in [12]. Also, the inhibition in experiment [13] came out at 39.5%; in [14], 2.8%; in experiment [15], 1.02%; in experiment [16], 7.08%; in experiment [17] it was 6.68%; in experiment [18], 5.31%. For the same compound, the results for the inhibition in experiment [19] and in experiment [20] were 3.47% and 0.47%, respectively.
Turning to `CC1=C(C(=O)Nc2ccc3[nH]nc(C)c3c2)C(c2ccc(C(F)(F)F)cc2)CC(=O)N1` (stereo not given), the inhibition in [1] is 2.06%; in experiment [2], 1.2%; in experiment [3], 3.75%; in [4] it was 1.04%; in experiment [5] it was 5.46%; in experiment [6], -0.53%. Besides, the inhibition was found to be 3.38% in experiment [7]; 0.37% in experiment [8]; 37.5% in experiment [9]; 2.07% in experiment [10]; 2.61% in [11]; 2.7% in [12]. In addition, the inhibition in experiment [13] was found to be 11.8%; in experiment [14], 0.65%; in experiment [15], 2.13%; in experiment [16] it was 6.25%; in experiment [17] it was 38.8%; in [18], 5.77%. Also, the results for the inhibition in experiment [19] and in experiment [20] were 37.9% and 3.79%, respectively.
With `CNC(=O)c1cncc(/C=C/c2ccccc2C)c1`, the inhibition was -0.62% in experiment [1]; 5.41% in [2]; 9.23% in experiment [3]; 1.31% in experiment [4]; 0.49% in [5]; 1.85% in experiment [6]. The inhibition in experiment [7] was 1.3%; in [8], -2.2%; in experiment [9], -3.23%; in experiment [10] it was 3.13%; in experiment [11] it was 3.96%; in experiment [12] it was 4.29%. The inhibition in [13] amounted to 9.93%; in experiment [14], 1.58%; in experiment [15], 2.36%; in experiment [16] it was 6.43%; in [17] it was 7.91%; in experiment [18], 6.48%. For the same compound, the inhibition in experiment [19] was 6.88%; in experiment [20], 5.82%.
With `CN(c1ccc(NC(=O)NCCN2CCOCC2)cc1)c1ccnc(Nc2ccc(CS(C)(=O)=O)cc2)n1`, the inhibition in experiment [1] amounted to 1.61%; in experiment [2], 3.44%; in experiment [3] it was 11.3%; in experiment [4], 13.6%; in experiment [5], 30.7%; in experiment [6] it was 56.4%. The inhibition in experiment [7] was 83.7%; in experiment [8] it was 8.58%; in experiment [9], -0.59%; in experiment [10], 3.48%; in experiment [11], 6.95%; in experiment [12], 1.4%. In addition, the inhibition turned out to be 8.5% in [13]; 0.58% in [14]; 2.72% in experiment [15]; 4.55% in experiment [16]; 7.4% in experiment [17]; 3.94% in experiment [18]. Also, the inhibition was 7.38% in [19] and 6.1% in experiment [20].
Take `CNC(=O)c1ncccc1Nc1nc(Nc2cc3c(cc2OC)CCCN3C(=O)CN(C)C)nc2[nH]ccc12`: the inhibition was 0.76% in experiment [1]; 1.73% in experiment [2]; 7.26% in [3]; 0.02% in [4]; -0.67% in experiment [5]; 3.6% in [6]. The inhibition in [7] was 4.13%; in [8], 1.41%; in [9], -1.39%; in experiment [10], 4.43%; in experiment [11], 5.61%; in experiment [12], 0.73%. In addition, the inhibition in experiment [13] is -1.63%; in experiment [14], -0.5%; in experiment [15] it was 2.99%; in experiment [16] it was 4.31%; in [17], 4.44%; in [18], 5.35%. Besides, the inhibition in experiment [19] is 9.32%; in experiment [20], -1.22%.
On to `c1ccc(-c2n[nH]cc2-c2ccnc(-c3ccc(OCCn4ccnc4)cc3)c2)nc1`, for which the inhibition in experiment [1] is 4.5%; in [2], 0.78%; in experiment [3], 2.78%; in experiment [4], 5.66%; in experiment [5] it was 29.5%; in experiment [6], -0.04%. The inhibition was 2.15% in experiment [7]; 2.71% in experiment [8]; -0.27% in [9]; 1.13% in experiment [10]; 1.47% in experiment [11]; 1.05% in [12]. Further, the inhibition came out at 8.13% in experiment [13]; 2.15% in [14]; 2.34% in experiment [15]; 2.04% in experiment [16]; 1.85% in experiment [17]; 0.71% in [18]. Also, the inhibition in experiment [19] is 1.34%; in experiment [20] it was -0.53%.
